# HPGD block: blocks human HPGD enzyme activity | P15428 | purified HPGD, NADH fluorescence kinetic, PGE2 substrate | Potency, µM, without a hit: at the top dose activity change, negative = inhibition, usual class: inhibitors | 4.3% of 150,000 active | AID 894; further: potency means the concentration at half of the fitted maximal effect
#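 NADH formation kinetics: reaction with 30 uM PGE2 and 1 mM NAD+ (final), 20 nM enzyme, Tris-HCl pH 8 with Tween 20, after 15 min compound preincubation at room temperature. Fluorescence change, last versus first of five reads.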
# ALDH1A1 inh: inhibitors of human aldehyde dehydrogenase 1A1. P00352. Purified ALDH1A1, NADH fluorescence, propionaldehyde substrate. Potency, µM (titrated, usually from 75.3 µM), inactives show top-dose activity, negative = inhibition, hits mostly inhibitors. 7.3% of 220,000 active;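 further: potency means the concentration at half of the fitted maximal effect; plate controls were no enzyme wells and a reference inhibitor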
# Target sequence (P00352 whole entry, looked up): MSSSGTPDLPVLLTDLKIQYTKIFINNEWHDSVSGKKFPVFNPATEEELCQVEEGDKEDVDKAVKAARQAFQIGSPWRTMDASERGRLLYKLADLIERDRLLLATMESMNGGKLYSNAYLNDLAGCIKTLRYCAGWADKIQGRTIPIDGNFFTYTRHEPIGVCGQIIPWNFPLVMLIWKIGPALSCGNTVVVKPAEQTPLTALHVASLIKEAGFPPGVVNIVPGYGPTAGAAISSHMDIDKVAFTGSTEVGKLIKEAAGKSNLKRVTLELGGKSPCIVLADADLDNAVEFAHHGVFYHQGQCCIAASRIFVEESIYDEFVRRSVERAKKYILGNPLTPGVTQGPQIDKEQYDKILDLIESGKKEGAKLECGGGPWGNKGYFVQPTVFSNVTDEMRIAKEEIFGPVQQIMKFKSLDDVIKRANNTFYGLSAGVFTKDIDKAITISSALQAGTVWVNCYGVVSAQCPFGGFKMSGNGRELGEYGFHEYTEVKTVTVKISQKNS
# IMPase inh: membrane-permeable compound that blocks inositol monophosphatase. inhibition (IP1 accumulation), % at 46.1 µM. P97697. 120,000 tested, under 10 active. CHO-M1 cells, IP1 accumulation, HTRF TR-FRET ratio; active means well fitted curve in the direction sought with a large enough effect in the signal ratio, not every such curve was filed as active; inconclusive means small, poorly fitted or top-dose-only effect, or a change in a side signal; inactive means no such curve, though single readings can be large or run the other way; the % refers to the signal ratio;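 further: cells stimulated with carbachol in lithium chloride buffer; plate controls were DMSO basal wells for no effect and reference inhibitor wells for full effect; higher means more IMPase inhibition seen as more IP1 and lower FRET ratio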
#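 CHO-M1 cells (CHO stably expressing M1 receptor), compound up to 46 uM final, stimulated with carbachol (50 uM as added) in buffer with 50mM LiCl, pH 7.4, 30 min at 37C. Cytosolic IP1 read by TR-FRET; AC50 from Hill fits.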
# Active calls of the source: *; ? = inconclusive; . = no result shown; [ ] = remark or other dose. Compounds with a hit are over-represented: about 9% of the library has one in this group of screens. Unless noted, the call rests on the fitted dose curve; in most records, active means well fitted inhibition curve with a large enough effect (not every such curve was filed as active); inconclusive means small, poorly fitted or top-dose-only effect, or another doubt; inactive means no such curve, though single readings can be large or run the other way. Unless noted, on the % scale 0 is the no-effect control and ±100 the full control effect.
SMILES,HPGD block,ALDH1A1 inh,IMPase inh
O=C(Nc1nc(-c2ccccc2)cs1)c1cccnc1,-7%,3%,3
COC(=O)c1ccccc1NC(=O)c1noc2c1CC(C(C)(C)C)CC2 (stereo not drawn),-10%,15%,7
CCOc1c(OC)cccc1C1CC(=O)Nc2cc(OC)c(OC)cc21 (stereo not drawn),-6%,6%,-10
COC(=O)C1CCN(S(=O)(=O)Cc2ccccc2)CC1,22µM*,?,25
COC(=O)c1sccc1NC(=S)N1CCC(C(N)=O)CC1,.,-2%,.
COc1cnc(-c2ccccn2)nc1Sc1ccc(F)cc1,.,7.9µM*,.
CCOC(=O)C1CCN(C(=O)CSCCSCC(=O)N2CCC(C(=O)OCC)CC2)CC1,-10%,11µM*,8
O=C(CSc1ncnc2c1oc1ccccc12)Nc1ccccc1C(F)(F)F,?,-8%,?
CCOC(=O)C1=C(Cc2ccc(C)cc2)C(=O)c2ccccc2C1=O,13µM*,?,2
COc1ccc(C(=O)c2ccc([N+](=O)[O-])cc2Cl)cc1,.,3%,.
COc1cc(/C=N/NC(=S)NC2CC3C=CC2C3)cc(OC)c1OC (stereo not drawn),.,2.5µM*,.
O=c1cc(CF)[nH]c(=S)[nH]1,-13%,-13%[13.5 µM],.
C=C1C(N)CC2CC1C2(C)C (stereo not drawn),-5%,-2%,.
CC1=C(C(=O)OCC2CCCCC2)C(c2ccc(Cl)cc2Cl)CC(=O)N1 (stereo not drawn),.,.,-2
O=C(Nc1ccc(Nc2ccccc2)cc1)c1ccc(Br)o1,28µM*,5%,9
O=S(=O)(c1ccc(NC(=S)NC2CCCC2)cc1)N1CCCC1,.,14µM*,.
CN1/C(=C/C=N/n2cnnc2)C(C)(C)c2ccccc21,-24%,3%,3
COc1cc(/C=C2/CCc3ccccc3C2=O)cc(OC)c1OC,-14%,?,2
O=C(NCC(c1cccnc1)N1CCOCC1)Nc1ccccc1 (stereo not drawn),-13%,9%,?
CCN(CC)S(=O)(=O)c1ccc2c(c1)nc(SCC(=O)N1CCCCCC1)n2-c1ccc(OC)cc1,-11%,-2%,10
CC(=O)Nc1ccc(N2C(=O)c3ccc(C(=O)Nc4nnc(SCc5ccc(F)cc5)s4)cc3C2=O)cc1,.,2%,.
Cc1cc(NC(=O)c2ccc(F)cc2)ccc1-c1cc2ccccc2oc1=O,.,.,-5
COc1ccccc1-n1c(=S)sc2c(=O)n(Cc3ccco3)c(SC)nc21,-28%,20µM*,-6
Cc1ccc(-c2csc(NC(=O)Cc3ccc(F)cc3)n2)o1,.,3.5µM*,.
O=Cc1ccc(OC2C=CC(C#Cc3ccccc3)OC2CO)cc1 (stereo not drawn),.,-14%[13.5 µM],.
SMILES,HPGD block,ALDH1A1 inh,IMPase inh
Cc1ccc(NC(=O)c2cc(=O)c3ccccc3o2)cc1S(=O)(=O)N1CCCCC1,.,32µM*,.
O=C(NCc1ccco1)c1cc(NS(=O)(=O)c2cccc([N+](=O)[O-])c2)ccc1O,.,11µM*,.
COc1nccnc1NS(=O)(=O)c1ccc(NC(=S)NC(=O)c2ccc(F)cc2)cc1,-11%,14µM*,.
O=C(CCC1COc2ccccc2O1)NCC1COc2ccccc2O1 (stereo not drawn),-19%,0%,8
COC(=O)c1c(C)nc2nonc2c1N,.,-7%,.
CN(C)c1ccc(C(=N)c2ccc(N(C)C)cc2)cc1,-3%,-11%,.
CN(C)c1ccc(CNC2CC(C)(C)NC(C)(C)C2)cc1,-10%,?,0
CCCC1(C(=O)OC)C=C2C(=C(c3ccccc3)C(=O)C2C)CN1 (stereo not drawn),-19%,?,.
CCC(=O)N(CC(=O)Nc1sc(C)c(C)c1C(N)=O)C1CCCC1,.,8.9µM*,.
N#Cc1c(SCC(N)=O)nc2c(c1-c1ccc(O)cc1)CCCC2,-23%,7.1µM*,-1
C/C(=C\c1ccccc1)C(=O)N1CCN(c2cccc(C(F)(F)F)c2)CC1,25µM*,5%,.
Cc1ccnc(NC(=S)NC(=O)/C=C/c2ccco2)c1,-14%,?,-2
O=Cc1ccsc1B(O)O,-5%,1%,.
CCCOc1ccc(C(=O)N2CCCc3ccccc32)cc1,16µM*,6.3µM*,-6
Cc1[nH]c2ccccc2c1CCNC(=O)c1c(N)no[n+]1[O-],.,3%,.
O=C1CC(N2CCN(C3CC(=O)N(CCc4ccccc4)C3=O)CC2)C(=O)N1CCc1ccccc1 (stereo not drawn),-4%,-22%,-10
COc1ccccc1C1C(C(=O)c2cc3ccccc3o2)=C(O)C(=O)N1CCN(C)C (stereo not drawn),-13%,20µM*,-27
O=C(O)c1ccc(N/N=C/c2cccc(F)c2)cc1,?,20µM*,.
CCCCCC(O)/C=C/C=O (stereo not drawn),-7%,-6%,.
CN(CC(=O)N1CCc2ccccc21)S(=O)(=O)c1ccc(Br)s1,-9%,-1%,-3
O=C(CSc1cccc[n+]1[O-])NC(=O)c1ccc(OC(F)F)cc1,.,12%,.
Cc1ccc(NC(=O)C(NC2CCCc3ccccc32)c2ccccc2)cc1Cl (stereo not drawn),-14%,14µM*,.
COC(=O)/C=C/c1cc(O)ccc1O,.,28µM*,.
COc1ccc(N2CCN(C(CNC(=O)C(=O)NCCc3c[nH]c4ccccc34)c3ccco3)CC2)cc1 (stereo not drawn),-7%,-3%,.
Cc1[nH]ccc(=O)c1Oc1ncc(C(F)(F)F)cc1Cl,.,2%,.
SMILES,HPGD block,ALDH1A1 inh,IMPase inh
Cc1ccc(NC(=O)c2cc(NC(=O)CCCC(=O)O)ccc2Cl)cc1Cl,-10%,-10%,8
C=CCOC(=O)N[C@H](/C(C(=O)OC)=C(\C)NCc1ccccc1)c1cccc(OC)c1,-8%,3%,.
COC(=O)c1sc(N2C(=O)C(O)=C(C(=O)c3ccc(C)o3)C2c2ccc(F)cc2)nc1C (stereo not drawn),8.9µM*,?,?
COC(=O)NC(c1cccc(C)c1)[C@@]1(C(=O)OC)CCCC1=O (stereo partly drawn),.,12%[13.5 µM],.
CCOC(=O)c1c(NC(=O)Cc2cccs2)sc2c1CCCC2,.,-6%,18
Cc1ccc(-n2c(C)cc(C(=O)CN3CCOCC3)c2C)cc1C,.,9%,.
Nc1ccc(N2CCN(c3ccc(F)cc3)CC2)cc1,.,22µM*,.
Cn1ccnc1Sc1cc(NCCCO)c([N+](=O)[O-])c2nonc12,.,7%,.
Cc1ccccc1OCCNC(=O)c1ccc2ccccc2n1,-23%,5%,.
O=C(CCCSc1nc2ccccc2c(=O)[nH]1)c1ccccc1,.,5%,.
N#CC1=C(N)OC2=C(C(=O)CCC2)C1c1cccs1 (stereo not drawn),.,-2%,.
CS(=O)(=O)Nc1cccc(-c2ccc3ncnc(Nc4ccc(F)cc4)c3c2)c1,?,14%,.
CN(C)c1cc[n+](CC(=O)N2c3ccccc3Sc3ccccc32)cc1,.,8%,.
C/C(=N\OCC(=O)NC(C)C)c1cccs1,.,0%,.
